TDP-43 yeast inh – rescues yeast growth from TDP-43 toxicity. 1.8% of 410,000 active. TDP-43 expressing yeast growth rescue, BacTiter-Glo, 24 h. Potency, µM (doses to about 46.1 µM), inactives show at the top dose growth rescue (activation), usual class: activators. AID 652104; note: % of control where 0% means no effect; nearly all actives have a fitted effect of over 50% in size
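Yeast cells expressing TDP-43 under galactose induction are exposed to compounds for 24 hr at 30 deg C. BacTiter-Glo luminescence measures growth, so protective compounds score as activators.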
FUS yeast rescue – suppressors of FUS proteinopathy in yeast; S. cerevisiae FUS-expressing, growth rescue, OD600, 24 h; Potency, µM (doses to about 76.6 µM), most hits filed as activators; AID 1347120; 0.24% of 390,000 active;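 note: plate controls were DMSO vehicle for no effect and reference control for full effect; nearly all actives have a fitted effect of over 55% in size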
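Toxicity suppression screen in FUS-yeast. Cells induced with 2% galactose, starting OD 0.005, treated 24hr at 30C with compounds at multiple final concentrations; growth by OD600.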
Abeta yeast res – compounds reversing amyloid beta toxicity in yeast. 0.063% of 410,000 active. Potency, µM (series often up to 46.1 µM), most hits filed as activators. yeast expressing A-beta42, growth rescue, OD600, 48 h; response scale: 0% DMSO, 100% iron-clioquinol control. AID 1347071; note: nearly all actives have a fitted effect of over 55% in size
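Yeast A-beta toxicity model in growth medium with pinned compounds, 48 h at 30 C; growth read as absorbance at 600 nm. Normalized to FeCl3/clioquinol equimolar mix (positive) and DMSO (negative).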
aSyn rescue – alpha-synuclein toxicity inhibition in yeast; Yeast expressing alpha-synuclein, growth rescue, BacTiter-Glo, 24 h; Potency, µM (top dose mostly 46.1 µM), without a hit: at the top dose growth rescue (activation), hits mostly activators; 0.14% of 370,000 active; AID 652106; note: % of control where 0% means no effect; nearly all actives have a fitted effect of over 65% in size
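Galactose-induced alpha-syn yeast (OD600=0.02, raffinose-pregrown) + pinned cpd, 24 hr, 30 deg C; growth by BacTiter-Glo luminescence. Growth restoration scores as activation.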
An asterisk follows results filed as active; i = inactive; u = inconclusive; x = no result shown; [ ] = another dose, or the depositor's remark. An excerpt weighted towards active compounds, which were near 2.1% of everything screened. Calls come from the whole dose curve; as a rule, active = well fitted curve in the direction sought with a large enough effect; inconclusive = small, poorly fitted or top-dose-only effect, or another doubt; inactive = no such curve, though single readings can be large; an effect the other way counts as inactive or inconclusive. Potency is the fitted concentration of half-maximal effect.

SMILES	TDP-43 yeast inh	FUS yeast rescue	Abeta yeast res	aSyn rescue
Cc1cc(C(=O)COc2cccnc2[N+](=O)[O-])c(C)n1Cc1cccs1	-18%	i	i	4%
CCCCC(=O)N1CCC(NS(=O)(=O)c2ccc3c(c2)CCN3C(C)=O)CC1	x	i	x	x
CN(C)C(=O)CCc1ccc2c3c([nH]c2c1)[C@]1(CCC2CCCC2)[C@@H](C(=O)N2CCOCC2)C[C@H](CC(=O)NCCC2=CCCCC2)C(=O)N1CC3	21%	16µM*	i	0%
Cc1ccc(S(=O)(=O)C(CNS(=O)(=O)c2ccc(F)c(C(F)(F)F)c2)c2ccco2)cc1 (stereo unspecified)	4µM*	i	i	x
Cc1cccc(-n2ncc3c(NC(C)C)ncnc32)c1	11µM*	i	i	-18%
O=C1C[C@H](C(=O)Nc2ccc(Cl)cc2)[C@@H](c2ccccc2)O1	x	i	x	x
Nc1ccc2oc(CCc3ccccc3)nc2c1	18µM*	i	i	-1%
COP(=O)(OC)C(NC(=O)OCc1ccccc1)C(C)C (stereo unspecified)	x	i	x	x
C=CCNC(=O)CN(C(=O)c1csc2ccc(Cl)cc12)c1cccc(Br)c1	x	i	x	x
COc1ccc(Cl)cc1NC(=S)NCCc1ccc(S(N)(=O)=O)cc1	-5%[9.22 µM]	i	i	-5%
O=C(NCCc1csc(-c2cccc(F)c2)n1)c1ccc(Br)o1	32µM*	i	i	x
O=C(C1CCCCC1)N(Cc1cccnc1)c1nc2ccc(F)cc2s1	u	i	i	x
Cc1cc(C)c(NS(=O)(=O)c2ccc(-c3cnc(C4CC4)o3)cc2)c(C)c1	u	i	13µM*	x
Cc1ccc(Nc2nc(Nc3ccc(C)c(C)c3)nc(N3CCOCC3)n2)cc1C	16%	i	i	x
O=C(NCC(c1cccs1)S(=O)(=O)c1cccs1)c1ccccc1 (stereo unspecified)	-12%	i	i	x
Cc1ccc(NC(=O)c2c(NC(=O)C(F)(F)F)sc3c2CCCCC3)cc1	21%	i	i	x
Cc1ccc(OCc2nc(-c3ccc(C(=O)N4CCN(c5cccc(C(F)(F)F)c5)CC4)cc3)oc2C)cc1	20%	i	i	x
CCOC(=O)CCCCCC(=O)Nc1ccc2c(c1)C(=O)N([C@@H](C)CO)C[C@H](C)[C@H](CN(C)C(=O)NC(C)C)OCCCC[C@H](C)O2	17%	u	i	1%
O=C(c1ccccc1C(F)(F)F)N1CCC(Oc2cccnc2)CC1	x	i	x	x
COc1ccc(NC(=O)C2Cc3c(-c4ccc(Cl)cc4)ccnc3O2)cc1OC (stereo unspecified)	35µM*	i	i	6%
COc1ccc(C)cc1NC(=O)COC(=O)c1ccc([N+](=O)[O-])o1	11µM*	i	i	2%
S=C(NCCCc1cnc[nH]1)NCCCN(CCc1ccc(Cl)cc1)c1ccc(Br)cn1	x	x	x	-34%
O=C(c1ccco1)N1N=C(c2cccs2)CC1c1ccccc1O (stereo unspecified)	12%	x	i	19%
COc1ccc(-n2c(SCC(=O)NNC(=S)Nc3ccccc3)nc3ccccc3c2=O)cc1	x	i	x	x
COc1ccc(-c2cc(NC(C)=O)c3ncc(-c4cccc(C(F)(F)F)c4)n3c2)c(OC)c1	13µM*	u	i	23%
SMILES	TDP-43 yeast inh	FUS yeast rescue	Abeta yeast res	aSyn rescue
N#C/C(=C\c1c(F)cccc1Cl)C(=O)NC1CC1	13µM*	i	i	1%
O=C(NCCS(=O)(=O)N1CCN(c2ccc(F)cc2)CC1)c1cccc(C(F)(F)F)c1	10µM*	i	u	x
Cc1cc(NC(=O)c2cccnc2)ccc1Br	11µM*	i	i	-7%
O=C(CCc1ccccc1)N[C@H]1[C@H](O)CCC[C@@]12C(=O)N(Cc1ccccc1)c1ccc(-c3ccccc3)cc12	x	i	x	x
Cc1ccc2nc(-c3ccccc3)c(Cc3cccc(Cl)c3)n2c1	8%	i	i	-1%
O=C(CSc1nnnn1-c1cccc2c1CCCC2)N1CCCC1	20µM*	i	i	3%
Cc1ccc(C(=O)n2ccc3ccc(-c4ccc5ccn(Cc6ccccc6)c5c4)cc32)cc1	x	i	x	x
CN(C)c1ccc(/C=C2\CCc3cc(N)ccc32)cc1	x	x	x	0%
COc1ccc(NC(=O)c2cc(-c3cc(F)ccc3OC)n[nH]2)cc1OC	35µM*	i	i	-2%
CCOC(=O)C1=C(Nc2ccc(Cl)cc2)OCC1=O	11µM*	i	i	-1%
O=C1CC(c2ccc(F)cc2)CC2=C1C=Nc1ccccc1N2 (stereo unspecified)	22µM*	i	i	-3%
COc1ccc(OCCn2cc(C(=O)c3ccco3)c3ccccc32)cc1	18µM*	i	u	x
O=C(NCCc1csc(-c2ccc(Cl)cc2)n1)c1cccs1	18µM*	i	i	x
CCOC(=O)CC[C@@]1(C(=O)OCC)C[C@@H](CC(=O)NCc2cccs2)C(=O)N2CCCC=C21	x	i	x	x
Cc1ccc(NC(=O)c2cc(C)n(-c3cccc(C)c3)c2C)cc1	u	i	i	-5%
COC(=O)c1ccn(CSc2c(F)c(F)cc(F)c2F)n1	8%	i	i	1%
O=C1c2ccsc2SCCN1Cc1ccc(Cl)cc1	22µM*	i	i	17%
CC(=O)Nc1nc(-c2ccc(Cl)cc2)nc(C)c1C(C)=O	35µM*	i	i	0%
COc1ccc(-n2nc([N+](=O)[O-])c(=NCCc3ccccc3)n2O)cc1	13µM*	x	i	8%
CCCCNC(=O)C1CCCN1C(=O)Nc1cc(C)cc(C)c1 (stereo unspecified)	x	i	x	x
Cc1cc(OCCn2c(C3CC(=O)N(Cc4ccc(F)cc4)C3)nc3ccccc32)ccc1Cl (stereo unspecified)	4%	i	i	x
S=C(NCc1ccccc1)NCc1cccc(Cl)c1	29%	i	14µM*	3%
COc1cc(NC(=O)Cc2cccs2)cc(OC)c1	15%	i	u	-3%
COc1cc2c(cc1NC(=O)CSc1nnc(-c3cnccn3)n1-c1ccc(C)cc1)oc1ccccc12	x	18µM*	x	x
COc1ccc2c(c1)CC/C(=C/c1ccncc1)C2=O	1%	i	i	-2%
Cc1c(CCCl)c(Cl)n2c(nc3ccccc32)c1C#N	7.1µM*	x	i	2%
COc1ccc(S(=O)(=O)Cc2ccc(C(=O)N3CCN(c4cccc(C)c4C)CC3)o2)cc1	25µM*	i	i	1%
CC(C)(C)c1ccc(-c2nnc3n2N=C(c2ccc(Cl)cc2)CS3)cc1	x	i	x	x
COc1ccc(N2CCN(c3nc4ccccc4nc3NS(=O)(=O)c3ccccc3)CC2)cc1	20µM*	i	i	-17%
